# From the supplement of paper PMC9262897, “Low-cost anti-mycobacterial drug discovery using engineered E. coli” (Nature Communications, 2022)
# Counter-ions that a name gives are not always drawn. ± gives the standard deviation of the averaged measurements.
# Tests used:
# Experiment in all cases: growth (OD600 after 10 h); higher = more growth (less inhibition)
# [1] = test system: E. coli TESEC Alr+ wild-type control; conditions: compound 0.1 mM; raw OD600 reference: median of DMSO wells 0.241, cell-free background 0.041
# Method: (§1)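 TESEC Mtb Alr E. coli, or the Alr+ wild-type control, in 384-well plates with Prestwick library compounds at 0.1 mM and 1% DMSO, across arabinose induction levels of 1E3 to 1E7 nM. Growth is read as OD600 after 10 h at 37 °C in triplicate biological replicates.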
# E. coli TESEC Mtb Alr [2] = conditions: compound 0.1 mM
# Method: as §1
# E. coli TESEC Mtb Asd = conditions: compound 0.1 mM
# Method: (§2)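 TESEC E. coli strains in which the native enzyme is deleted and replaced by arabinose-inducible Mtb Asd, DapB, CysH or TrpD, each grown in its selective medium. Strains were screened against the Prestwick library at 0.1 mM and 1% DMSO in 384-well format at low and high arabinose induction. Growth is read as OD600 after 10 h in triplicate.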
# E. coli TESEC Mtb DapB = conditions: compound 0.1 mM
# Method: as §2
# [3] = test system: E. coli TESEC Alr+ wild-type control; conditions: compound 0.1 mM; raw OD600 reference: median of DMSO wells 0.49, cell-free background 0.052
# Method: (§3)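 TESEC Mtb Alr E. coli (ΔaraC ΔtolC ΔentC Δalr ΔdadX, arabinose-inducible Mtb Alr) or the Alr+ wild-type control strain, grown in defined M9-fructose medium without D-alanine in 96-well plates with Prestwick library compounds at 0.1 mM and 1% DMSO. Low Alr induction is 0.1 µM arabinose and high induction is 10 mM arabinose.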
# E. coli TESEC Mtb Alr [4] = conditions: compound 0.1 mM; remark: listed apart in the source
# Method: as §3
# [5] = arabinose 1000 nM, raw OD600 reference: median of DMSO wells 0.294, cell-free background 0.041
# [6] = arabinose 10000 nM, raw OD600 reference: median of DMSO wells 0.264, cell-free background 0.041
# [7] = arabinose 100000 nM, raw OD600 reference: median of DMSO wells 0.201, cell-free background 0.041
# [8] = arabinose 1000000 nM, raw OD600 reference: median of DMSO wells 0.193, cell-free background 0.041
# [9] = arabinose 10000000 nM, raw OD600 reference: median of DMSO wells 0.146, cell-free background 0.041
# [10] = arabinose induction (level): High, raw OD600 reference: median of DMSO wells 0.331, cell-free background 0.041
# [11] = arabinose induction (level): Low, raw OD600 reference: median of DMSO wells 0.417, cell-free background 0.041
# [12] = arabinose induction (level): High, raw OD600 reference: median of DMSO wells […], cell-free background 0.041
# [13] = arabinose induction (level): Low, raw OD600 reference: median of DMSO wells 0.227, cell-free background 0.041
# [14] = arabinose 100 nM, raw OD600 reference: median of DMSO wells 0.413, cell-free background 0.052
# [15] = arabinose 10000000 nM, raw OD600 reference: median of DMSO wells […], cell-free background 0.052
SMILES,growth [1],growth (E. coli TESEC Mtb Alr [2]; [5]),growth (E. coli TESEC Mtb Alr [2]; [6]),growth (E. coli TESEC Mtb Alr [2]; [7]),growth (E. coli TESEC Mtb Alr [2]; [8]),growth (E. coli TESEC Mtb Alr [2]; [9]),growth (E. coli TESEC Mtb Asd; [10]),growth (E. coli TESEC Mtb Asd; [11]),growth (E. coli TESEC Mtb DapB; [12]),growth (E. coli TESEC Mtb DapB; [13]),growth [3],growth (E. coli TESEC Mtb Alr [4]; [14]),growth (E. coli TESEC Mtb Alr [4]; [15])
CC(C)Oc1ccc2c(=O)c(-c3ccccc3)coc2c1 [Ipriflavone],0.196 ± 0.0047,0.25 ± 0.018,0.231 ± 0.0093,0.186 ± 0.015,0.117 ± 0.02,0.138 ± 0.0016,0.345 ± 0.098,0.4 ± 0.021,0.191 ± 0.018,0.211 ± 0.039,0.464 ± 0.025,0.402 ± 0.014,0.285 ± 0.012
Cc1cccc(C)c1NC(=O)C(C)N (configuration not stated) [Tocainide hydrochloride],0.26 ± 0.0084,0.318 ± 0.0085,0.269 ± 0.0071,0.187 ± 0.014,0.1844 ± 0.0016,0.145 ± 0.0027,0.209 ± 0.016,0.433 ± 0.031,0.232 ± 0.038,0.244 ± 0.06,0.483 ± 0.061,0.4 ± 0.015,0.307 ± 0.023
O=C1c2c(O)cccc2Cc2cccc(O)c21 [Anthralin],0.161 ± 0.0039,0.159 ± 0.018,0.169 ± 0.017,0.205 ± 0.0082,0.151 ± 0.0087,0.182 ± 0.0047,0.22 ± 0.013,0.306 ± 0.13,0.246 ± 0.017,0.229 ± 0.051,0.339 ± 0.015,0.29 ± 0.034,0.239 ± 0.03
CC(C)(Oc1ccc(Cl)cc1)C(=O)O [Clofibric acid],0.253 ± 0.0056,0.313 ± 0.011,0.256 ± 0.01,0.201 ± 0.015,0.171 ± 0.0038,0.154 ± 0.0039,0.443 ± 0.024,0.442 ± 0.025,0.199 ± 0.016,0.251 ± 0.037,0.547 ± 0.1,0.404 ± 0.011,0.305 ± 0.011
CCN(CC)C(=S)SSC(=S)N(CC)CC [Disulfiram],0.278 ± 0.0078,0.197 ± 0.027,0.115 ± 0.0063,0.161 ± 0.014,0.0709 ± 0.0023,0.06003 ± 0.00047,0.192 ± 0.028,0.33 ± 0.034,0.161 ± 0.013,0.211 ± 0.01,0.443 ± 0.066,0.23 ± 0.093,0.146 ± 0.008
CCCCCCCN(CC)CCCC(O)c1ccc(NS(C)(=O)=O)cc1 (configuration not stated) [Ibutilide fumarate],0.219 ± 0.041,0.298 ± 0.013,0.268 ± 0.01,0.183 ± 0.02,0.158 ± 0.0044,0.137 ± 0.001,0.271 ± 0.022,0.44 ± 0.022,0.197 ± 0.027,0.243 ± 0.019,0.55 ± 0.095,0.408 ± 0.0059,0.313 ± 0.016
C[C@]1(Cn2ccnn2)[C@H](C(=O)O)N2C(=O)C[C@H]2S1(=O)=O [Tazobactam],0.249 ± 0.011,0.0404 ± 0.0022,0.0384 ± 0.0001,0.045 ± 0.0019,0.18 ± 0.015,0.074 ± 0.0014,0.405 ± 0.031,0.424 ± 0.022,0.195 ± 0.004,0.19 ± 0.017,0.0454 ± 0.00051,0.245 ± 0.17,0.0826 ± 0.0045
CC(C)NCC(O)c1ccc2ccccc2c1 (configuration not stated) [Pronethalol hydrochloride],0.245 ± 0.013,0.305 ± 0.0032,0.2658 ± 0.0016,0.207 ± 0.023,0.187 ± 0.0061,0.142 ± 0.0032,0.247 ± 0.045,0.431 ± 0.085,0.194 ± 0.015,0.225 ± 0.03,0.473 ± 0.048,0.403 ± 0.012,0.351 ± 0.017
C[C@]12CCC(=O)C=C1CC[C@@H]1[C@@H]2C(=O)C[C@@]2(C)[C@H]1CC[C@]2(O)C(=O)CO [Cortisone],0.216 ± 0.0023,0.278 ± 0.0049,0.237 ± 0.014,0.176 ± 0.011,0.1797 ± 0.00035,0.128 ± 0.0041,0.396 ± 0.078,0.445 ± 0.041,0.19 ± 0.0096,0.223 ± 0.023,0.46 ± 0.066,0.41 ± 0.0069,0.336 ± 0.0035
CCOC(=O)C1=C(COCCN)NC(C)=C(C(=O)OC)C1c1ccccc1Cl (configuration not stated) [Amlodipine],0.231 ± 0.0038,0.2004 ± 0.0019,0.23 ± 0.022,0.179 ± 0.0029,0.0929 ± 0.0035,0.104 ± 0.0021,0.132 ± 0.0075,0.136 ± 0.0072,0.155 ± 0.077,0.205 ± 0.017,0.566 ± 0.028,0.398 ± 0.0055,0.282 ± 0.011
NC(N)=Nc1nc(CSCC/C(N)=N/S(N)(=O)=O)cs1 [Famotidine],0.248 ± 0.0073,0.298 ± 0.013,0.273 ± 0.014,0.203 ± 0.03,0.187 ± 0.0063,0.151 ± 0.011,0.348 ± 0.074,0.436 ± 0.038,0.206 ± 0.043,0.203 ± 0.025,0.465 ± 0.058,0.413 ± 0.0053,0.328 ± 0.014
CCn1cc(C(=O)O)c(=O)c2ccc(C)nc21 [Nalidixic acid sodium salt],0.04987 ± 0.00029,0.0467 ± 0.0009,0.0394 ± 0.00056,0.0502 ± 0.0012,0.0413 ± 0.0013,0.05153 ± 0.00015,0.09847 ± 0.00049,0.0829 ± 0.0083,0.0992 ± 0.0072,0.0689 ± 0.0001,0.0678 ± 0.0015,0.0753 ± 0.014,0.0595 ± 0.0029
COc1cc(NS(=O)(=O)c2ccc(N)cc2)ncn1 [Sulfamonomethoxine],0.222 ± 0.0061,0.259 ± 0.022,0.173 ± 0.0027,0.2 ± 0.0044,0.1141 ± 0.00026,0.1384 ± 0.0013,0.345 ± 0.061,0.413 ± 0.018,0.166 ± 0.026,0.19 ± 0.014,0.596 ± 0.092,0.422 ± 0.0097,0.331 ± 0.0088
CC(=O)N[C@@H](CC(=O)N[C@@H](CCC(=O)O)C(=O)O)C(=O)O [Spaglumic acid],0.237 ± 0.0082,0.289 ± 0.013,0.284 ± 0.015,0.197 ± 0.0095,0.198 ± 0.0026,0.143 ± 0.0028,0.227 ± 0.021,0.426 ± 0.026,0.211 ± 0.021,0.216 ± 0.027,0.522 ± 0.037,0.434 ± 0.0089,0.327 ± 0.0062
